M1 antag – human M1 muscarinic receptor antagonists, primary screen, CHO-K1 cells, Fluo-8 calcium fluorescence, 1536-well | Muscarinic acetylcholine receptor M1 (Homo sapiens), P11229 | CHO-K1 hM1, ACh EC80 antagonist | inhibition, % at 3 µM | 360,000 tested, 1.3% active;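 active = percent inhibition above its own plate's cutoff, namely the mean of that plate's compound wells plus 3 SD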;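 note: peak over basal fluorescence ratio during 140 s after agonist addition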
Target sequence (P11229 whole entry, looked up): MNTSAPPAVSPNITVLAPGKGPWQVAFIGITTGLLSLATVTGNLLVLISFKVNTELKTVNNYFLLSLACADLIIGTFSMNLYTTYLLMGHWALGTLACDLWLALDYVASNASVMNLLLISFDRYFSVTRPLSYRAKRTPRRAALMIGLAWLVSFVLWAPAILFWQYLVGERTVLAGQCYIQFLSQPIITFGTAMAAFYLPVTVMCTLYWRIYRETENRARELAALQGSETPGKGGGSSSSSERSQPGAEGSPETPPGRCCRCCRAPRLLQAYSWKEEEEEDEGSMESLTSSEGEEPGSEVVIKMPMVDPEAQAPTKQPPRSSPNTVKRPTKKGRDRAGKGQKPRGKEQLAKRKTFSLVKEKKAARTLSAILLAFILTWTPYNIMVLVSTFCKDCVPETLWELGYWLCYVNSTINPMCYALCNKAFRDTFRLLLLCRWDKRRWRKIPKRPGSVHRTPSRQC
CHRM1 agonist – human M1 muscarinic receptor agonists, primary screen, Fluo-8 calcium fluorescence, CHO-K1 cells, HTS; Muscarinic acetylcholine receptor M1 (Homo sapiens), P11229; 360,000 tested, 0.33% active; activation, % at 3 µM; CHO-K1 hM1, agonist mode; 0% DMSO, 100% acetylcholine EC100;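 active = activation above the run's mean compound activation plus 3 SD, cut at about 16% in these data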;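 note: peak over basal fluorescence ratio within a 140 s kinetic read after compound addition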
CHO-K1 Ca antag – M1 antagonist counterscreen hit in parental CHO-K1 cells; ATP-induced calcium, Fluo-8 fluorescence; inhibition, % at 3 µM; 360,000 tested, 0.6% active; AID 602250;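 active = inhibition above a per-plate cutoff, the plate's mean sample inhibition plus 3 SD, cut at about 24% in these data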
CHRM1 PAM – human M1 muscarinic receptor positive allosteric modulators, primary screen, CHO-K1 cells, Fluo-8 calcium fluorescence, 1536-well; AID 588819, 2011; activation, % at 3 µM; Muscarinic acetylcholine receptor M1 (Homo sapiens), P11229; CHO-K1 hM1, ACh EC20; 0% = ACh EC20, 100% = maximal ACh; 360,000 tested, 0.088% active; in the data active = activation above about 19%, passing the limit was not always enough
CHO-K1 Ca PAM – nonselective calcium activators in parental CHO-K1 cells, primary screen, counter-screen for M1 PAM project, cell-based, Fluo-8 calcium fluorescence, full deck, 1536-well. 360,000 tested, 0.02% active. activation, % at 3 µM. AID 602247, 2012. ATP EC20; 0% at ATP EC20, 100% at ATP max;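 active = activation above the run cutoff, the mean activation of all test compounds plus 3 SD, cut at about 40% in these data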;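 note: peak over basal fluorescence ratio in a 140 s read after ATP addition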
M1 ag parental – counter-screen for M1 agonists: effect in parental CHO-K1 cells | 360,000 tested, 0.48% active | activation, % at 3 µM | Fluo-8 calcium fluorescence; scaled to maximal ATP response, vehicle zero | AID 602248, 2012; in the data active = activation above about 15%;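 note: untransfected CHO-K1 host cells lacking M1 receptor as counterscreen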
A number is an active result; . = inactive; / = no result given. A selection: hits, their analogues and other compounds. The true share with any hit is near 2.3%.

SMILES	M1 antag	CHRM1 agonist	CHO-K1 Ca antag	CHRM1 PAM	CHO-K1 Ca PAM	M1 ag parental
Cc1cc(C)c(C)c(S(=O)(=O)N2CCC(C(=O)NCCCN3CCCC3=O)CC2)c1C	.	.	.	.	.	.
CCOc1ccccc1NC(=O)Nc1ccc(Br)cc1C	.	.	.	.	.	.
COC(=O)c1ccc(NC(=O)CN2C(=O)CC(C)S(=O)(=O)c3ccccc32)cc1 (stereo unspecified)	.	.	.	.	.	.
CCC1=Nc2cc(C(=O)NCCN3CCOCC3)ccc2Sc2ccc(Br)cc21	.	.	.	.	.	.
CN(C(=O)CCCN1CCCC1=O)C1CCCN(Cc2ccccc2F)C1 (stereo unspecified)	81	.	.	.	.	.
CCOC(=O)c1c(NC(C)=O)sc2c1CCC(C=O)=C2Sc1ccccc1	.	.	.	.	.	.
Cn1nc(C(=O)NC(C)(C)C)c2ccccc21	.	.	.	.	.	.
O=C(NCc1ccccc1)C(c1ccccc1)N(Cc1cccs1)C(=O)c1cnccn1 (stereo unspecified)	42.5	.	.	.	.	.
CCC(C)NC(=O)CCS(=O)(=O)c1ccc(Br)s1 (stereo unspecified)	.	.	.	.	.	.
CC(C)n1c(SCC(=O)N2CCN(C)CC2)nc2c1c(=O)n(C)c(=O)n2C	.	.	.	.	.	.
COc1ccccc1N1CCN(/N=C\c2sccc2C)CC1	.	.	.	.	.	20
CCCCCC[n+]1ccccc1/C=C/c1ccc(N(C)C)cc1	74	30	51	.	.	36
OCCC1CN(C/C(Cl)=C/c2ccccc2)CCN1C1CCCC1 (stereo unspecified)	22	.	.	.	.	.
O=C(C[n+]1cc(-c2ccc(Cl)c(Cl)c2)n2c1CCC2)N1c2ccccc2Sc2ccccc21	100	.	.	.	.	.
Cc1ccc(NC(=O)CN2CCc3cc4c(cc3C2C)OCCCO4)cc1 (stereo unspecified)	53	.	.	.	.	.
O=[N+]([O-])c1cc(-c2ccn[nH]2)ccc1Cl	.	.	.	.	.	.
Cc1ccc(S(=O)(=O)c2nnn3c2nc(NC2CCN(Cc4ccccc4)CC2)c2ccccc23)cc1C	74.8	.	.	.	.	.
COc1cc(CNC(=O)Nc2nc(C(N)Cc3ccc(C(F)(F)F)cc3)cs2)cc(OC)c1OC (stereo unspecified)	.	.	.	.	.	.
O=[N+]([O-])c1ccc(Cl)c(S(=O)(=O)N2CCCCCC2)c1	.	.	.	.	.	.
Nc1nc2ccc(Cl)cc2cc1C(=O)NCCc1c[nH]c2ccccc12	/	/	.	/	.	.
COc1ccc(NC(=O)CSc2nnc(-c3ccncc3)n2C)cc1	.	.	.	.	.	.
CCCc1c(C(=O)N/N=C/c2ccc3c(c2)OCO3)nnn1-c1nonc1N	.	.	.	.	.	.
COC(=O)c1cccc(C23CC4(C2)[C@H](CN(C)[C@@H]4c2ccccc2)C3c2ccccc2)c1 (stereo partly specified)	64	.	.	.	.	.
CC1(C(=O)Nc2ccc3c(c2)OCO3)CCN1C(=O)Cc1ccc(-c2ccccc2)cc1 (stereo unspecified)	38	.	.	.	.	.
CCCOc1ccc(C(=O)NNC(=S)NC(=O)c2cccs2)cc1	78	92	44	.	.	87
SMILES	M1 antag	CHRM1 agonist	CHO-K1 Ca antag	CHRM1 PAM	CHO-K1 Ca PAM	M1 ag parental
CCN(CC(=O)NCc1ccc(F)cc1)C(=O)c1cccc(S(=O)(=O)N(C)c2ccc(OC)cc2)c1	.	.	.	.	.	.
CC(C)Cc1ccc(C(C)C(=O)Nc2cccnc2)cc1 (stereo unspecified)	32	.	.	.	.	16
CCOc1ccc(NC(=O)CN2C(=O)NC(C)(c3ccc(OC(F)F)cc3)C2=O)cc1 (stereo unspecified)	.	32	.	.	.	19
CCN(CC)CCN1c2ccccc2Sc2ccc3ccccc3c21	95	.	.	.	.	.
Cc1ccc(S(=O)(=O)N2CCN(c3ncnc4sccc34)CC2)cc1	30	.	.	.	.	.
CCN1CCN(c2ccc(NC(=O)c3ccc(OC)c(S(=O)(=O)N4CCCC4)c3)cc2)CC1	.	.	.	.	.	.
CCC(=O)c1cn(CC(=O)Nc2ccc(C)cc2C)c2ccccc12	.	.	.	.	.	.
CC1CCC(NC(=O)CSc2nnnn2C)CC1 (stereo unspecified)	.	.	.	.	.	.
Cc1ccc(Cl)cc1N1CCN(S(=O)(=O)c2c(C)[nH]c(C)c2C(=O)N2CCCCC2)CC1	.	.	.	.	.	.
Cc1c(Cl)cccc1NC(=S)N1CCN(Cc2ccccc2)CC1	.	19	.	.	.	.
COc1ccc2c(c1OC)C(=O)N1c3ccccc3C(=O)N(c3ccc(F)cc3)C21 (stereo unspecified)	25	.	.	.	.	.
CC(=O)N1CCc2cc(Br)cc(S(=O)(=O)N3CCC(C(=O)O)CC3)c21	.	.	.	.	.	.
NC(=O)c1oc2ccccc2c1NC(=O)c1ccc(F)cc1	62	.	27	.	.	.
O=C(c1ccco1)N1CCN(c2ccc(Cl)c(Cl)c2)CC1	33.1	.	26.2	.	.	.
Cc1cc(N2CCN(c3ccccc3)CC2)nc2ccccc12	.	.	.	.	.	24
Clc1ccc(-c2cnc3n2CCCCC3)cc1	41	.	.	.	.	.
COc1ccc(Cc2nnc(NC(=O)c3ccc(C)cc3)s2)cc1OC	.	.	.	.	.	.
CC1CCCC(C)N1C(=O)COC(=O)CNC(=O)c1sc2ccccc2c1Cl (stereo unspecified)	.	.	.	.	.	19.2
CCCn1c(=O)c(C(=O)NCc2ccncc2)c(O)c2ccccc21	.	.	29	.	.	.
O=C(Cn1nc(C(=O)O)c2ccccc2c1=O)Nc1cc(S(=O)(=O)N2CCOCC2)ccc1Cl	.	.	.	.	.	.
C#CC[N+]1(CC#Cc2ccccc2)CCOCC1	.	.	.	.	.	.
N#C/C(=C(/O)CN1CCOCC1)c1nc(-c2ccccc2)cs1	.	.	.	.	.	.
COc1ccc(-c2cc(C(F)(F)F)nc(SCC(=O)Nc3cc(C)on3)n2)cc1OC	.	.	24.9	.	.	.
COc1ccc(S(=O)(=O)N2CCN(C3CCN(Cc4ccccc4)CC3)CC2)cc1	53	.	.	.	.	.
